# Reference: PubChem BioAssay AID1578 (Sanford-Burnham Center for Chemical Genomics, 2009)
# About 3,000 (1%) of roughly 290,000 compounds were called active. The full list was thinned out, with actives kept by preference. Values without a mark were called inactive. Rule as the data show it: active = inhibition mostly above about 36% (no sharp cut-off); inactive = mostly below about 34%.
# Experiment: inhibition of NOD1-driven NF-kB reporter – cell-based, luminescence, uHTS, primary screen (AID 1578);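 also: HEK-293T reporter cells stimulated with the NOD1 agonist gamma-tri-DAP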
# Settings: NOD1-driven NF-kB luciferase reporter cells, at 4 µM, active compounds read high
row,Structure (SMILES),inhibition
1,O=C(Nc1ccc(C(=O)N2CCCC2)cc1)c1ccc(F)cc1Cl,-14%
2,c1coc(CNc2nc3ccccc3n2CCN2CCOCC2)c1,43.1% (active)
3,Nc1nc(-c2ccccc2)c(N=Nc2ccc(Cl)cc2)s1,14.5%
4,Cc1ccc2nc(-c3ccccn3)cc(C(=O)NCCc3ccc(F)cc3)c2c1,-8.3%
5,CC(=O)OC1CCC(OC(C)=O)c2c1n([O-])c(C)c(C)[n+]2=O (centres undefined),79.5% (active)
6,CCN1CCN(CC(=O)N/N=C/c2cc(Br)cs2)CC1,104% (active)
7,COc1ccc(-c2csc3nc(-c4cccnc4)nc(Cl)c23)cc1OC,73.4% (active)
8,COc1ccc(/C=N/NC(=O)c2c(-c3ccccc3)noc2C)cc1[N+](=O)[O-],-15.9%
9,Cc1c(C(=O)Nc2ccc3c(c2)OCCO3)sc2nc(-c3ccccc3)cn12,79.1% (active)
10,O=C(Nc1ccc(NC(=O)c2cccs2)cc1)c1cccs1,-30.2%
11,OC(COC(c1ccc(F)cc1)c1ccc(F)cc1)CN1CCCC1 (centres undefined),40.5% (active)
12,Cc1ccc(NC(=O)c2sc3ccccc3c2Cl)nc1,-21.7%
13,c1ccc(COc2cccc(CNCc3cccs3)c2)cc1,-31.8%
14,COCCC(=O)N1CCC(Oc2ccc(C(=O)N3C[C@@H](C)O[C@@H](C)C3)cc2)CC1,-23.9%
15,Cc1ccc(CN2CCSc3ccc(C(=O)N4CCN(c5ncccn5)CC4)cc32)cc1,34.2% (active)
16,Cc1cc(C)cc(NC(=O)C[n+]2ccccc2)c1,45.4%
17,COC(=O)Nc1nc(-c2ccc(F)cc2)c(C)s1,-56.3%
18,O=C(c1cc2sccc2n1Cc1ccc(F)cc1)N1CCCc2ccccc21,-9%
19,Cc1cc(C)c2c(N)c(C(=O)c3ccccc3)oc2n1,2%
20,CC(=O)c1c(O)c2ccccc2n(C2CCCCC2)c1=O,57.4% (active)
21,CCN1CCN(C(=O)c2ccc3c(c2)N(Cc2ccc(C)cc2)CCS3)CC1,-18.4%
22,O=C(Nc1nc2ccccc2s1)c1ccc([N+](=O)[O-])o1,6.5%
23,O=Cc1ccc(OC(=O)CCCCC(=O)Oc2ccc(C=O)cc2)cc1,4.4%
24,CCSc1nc2ccc(OC)cc2cc1C#N,-45.3%
25,Oc1ccc(/C=N/NC(=S)N2CCOCC2)cc1,4.2%

row,Structure (SMILES),inhibition
1,CC(C)(C)c1[nH]nc2c1C(c1ccncc1)C(C#N)=C(N)O2 (centres undefined),-8.8%
2,O=C1NC(=S)N/C1=C/c1cccnc1,16.2%
3,O=C(NCC1CCCO1)c1ccc(/C=N/O)nc1 (centres undefined),-26.9%
4,Cn1cc(C(=O)NCc2cccs2)c(=O)c2cc(S(=O)(=O)N3CCCC3)ccc21,53%
5,COc1ccccc1NC(=O)CN1CCN(CC(=O)Nc2ccccc2Cl)CC1,-18.4%
6,CCCCC(=O)Nc1cc(NC(=O)CC)ccc1Cl,-13.8%
7,Cc1ccc(C(=O)Nc2ccc(S(=O)(=O)Nc3cnc4ccccc4n3)cc2)cc1,-14.5%
8,Cc1nn(Cc2ccccc2)c(C)c1/C=N/NC(=O)c1cccnc1,25.8%
9,O=C(COC(=O)Cc1ccc(Cl)cc1)Nc1c(F)cccc1F,-44%
10,Cc1ccc(S(=O)(=O)N2CCN(C(=O)CSC3CCCC3)CC2)c(C)c1,-8.8%
11,O=c1[nH]cnc2cc(-c3ccc(Br)cc3)sc12,-63.3%
12,C=CCn1c(O)c(CN2CCCCC2)c(C)c(C#N)c1=O,-25.8%
13,Cc1cc(NC(=O)CC(F)(F)F)n(-c2ccccc2)n1,-13.5%
14,Cc1ccc(Cn2nc(C)c(NC(=O)CCCn3nc([N+](=O)[O-])c(Cl)c3C)c2C)cc1,-25.5%
15,CC1CCN(c2ncnc3c2cnn3-c2ccccc2)CC1,-77.4%
16,COc1ccc(C(=O)C2CCCN(Cc3ccc4nonc4c3)C2)c(OC)c1 (centres undefined),-21.3%
17,NC(=O)c1c(NC(=O)c2ccccc2Cl)sc2c1CCC2,-50%
18,COc1cc(NC(=O)c2ccco2)c(OC)cc1NC(=O)CSc1ncc(-c2ccc(F)cc2)[nH]1,-33.5%
19,O=C(/C(=C/O)N=Nc1ccccc1)c1cccs1,-9.4%
20,COc1ccc(Cn2cc3c(-c4ccc(F)cc4)nnc-3c3cc(OC)c(OC)cc32)cc1,10.1%
21,COc1ccc(CNc2ccc(S(N)(=O)=O)cc2)cc1,2.2%
22,COc1ccc(-n2ncc3c(N4CCC(C)CC4)ncnc32)cc1,-5.4%
23,CCC(=O)Nc1ccc(Cl)c(NC(=O)c2c(OC)cccc2OC)c1,7%
24,COc1ccccc1OCCNC(=O)c1cc(SC)ccc1Cl,-20.2%
25,COc1cc(CNC2CCCCCCC2)ccc1OCC(N)=O,-34.5%

row,Structure (SMILES),inhibition
1,CC(=O)O/N=C(/c1nonc1N)N(C)C,-21.6%
2,CC1Cc2cc(S(=O)(=O)NCc3ccccc3)ccc2N1C(=O)C1CC1 (centres undefined),-4.7%
3,COc1cc(/C=N/Nc2snc(SC)c2C#N)cc(OC)c1OC,68.9% (active)
4,C=CCn1c(CSc2ccccc2[N+](=O)[O-])n[nH]c1=S,-1.6%
5,COc1ccc(Cc2nc3ccc(C(=O)N4CCCC4)cc3o2)cc1OC,1.3%
6,O=C(/C=C/c1ccccc1)NCCc1ccc2c(c1)OCCO2,-27.8%
7,COc1ccc(-n2ncc3c(N4CCC(C(N)=O)CC4)ncnc32)cc1,-30%
8,CCN(CC)S(=O)(=O)c1cc(C(=O)OCC(=O)c2ccc3c(c2)NC(=O)CO3)ccc1F,-21.3%
9,Cn1nnc2cc(NC(=O)Nc3cccc(C(F)(F)F)c3)ccc21,-5.1%
10,C/C(=N\NC(=O)c1c(C)nc2ccccn12)c1cccc([N+](=O)[O-])c1,-11.1%
11,CC[n+]1c(/C=C2/C=C(C)CC(C)(C)C2)sc2ccc(OC)cc21,77.4% (active)
12,COc1cc(OC)cc(C(=O)N[C@H](C(=O)OCC(=O)Nc2ccc(F)c(F)c2)C(C)C)c1,-11.6%
13,CCCCn1c(-c2csc3ccccc23)n[nH]c1=S,5.2%
14,Cc1sc(NC(=O)c2ccccc2)c(C#N)c1-c1ccccc1,-17.1%
15,Cc1ccc(S(=O)(=O)N(C)C)cc1NC(=O)CN1C(=O)NC2(CCCCCC2)C1=O,-38.1%
16,O=C(O)c1cccc(NC(=S)N/N=C/c2cccnc2)c1,-15.4%
17,N#C/C(=C(/O)CN1CCOCC1)c1nc(-c2ccccc2)cs1,-15.4%
18,O=C(CN1CCN(C(=O)C2CCCO2)CC1)Nc1ccc(F)cc1 (centres undefined),-12%
19,OCCN1CCN(c2cc(C(F)(F)F)nc3ccccc23)CC1,-6.8%
20,COc1ccc(C(=O)/C=C/C(=O)N(CC(=O)NC2CCCCC2)Cc2cccs2)c(O)c1,36.2%
21,CCN(CC(=O)Nc1ccc2c(c1)OCCO2)S(=O)(=O)c1ccccc1,-42.6%
22,CN(C)c1ccc(/C=C/c2ccc3ccccc3[n+]2C)cc1,43.8%
23,OCCC1CN(Cc2cccc3nonc23)CCN1C1CCCCC1 (centres undefined),-25.9%
24,Cc1c(C(c2cccc(Br)c2)c2c(C)n(C)n(-c3ccccc3)c2=O)c(=O)n(-c2ccccc2)n1C,-14%
25,O=c1c(/C=N\NS(=O)(=O)c2ccccc2)coc2ccc(Cl)cc12,69.9% (active)

row,Structure (SMILES),inhibition
1,COc1cc(CN2CCCN(C)CC2)cc([N+](=O)[O-])c1O,-23.1%
2,Cc1ccccc1NC(=O)Cc1nc(COC(=O)c2cc(Cl)ccc2O)cs1,-19.6%
3,N/C(=N\OC(=O)c1ccc(Cl)cc1Cl)c1ccccn1,51.2% (active)
4,O=C(c1ccc(F)cc1)n1c(NCc2ccccc2)n[nH]c1=S,-17.3%
5,Cc1ccc2c(c1)C(c1ccc(F)cc1)N(C(=O)c1ccc(S(=O)(=O)N(C)C)cc1)CC(=O)N2 (centres undefined),3.7%
6,CC(C)C(=O)N1CCC2(CC1)Oc1ccc(Cl)cc1C(=O)C21CC(c2ccc(Cl)cc2)=NO1 (centres undefined),-3.8%
7,Nc1ccc(-c2ccc(C(=O)O)s2)cn1,-26.1%
8,Cc1ccc(S(=O)(=O)N(CC(=O)N2CCC(C)CC2)c2ccccc2)cc1,-4.7%
9,O=C(NCc1cccnc1)/C(=C/c1ccc(-c2cccc(C(F)(F)F)c2)o1)NC(=O)c1ccccc1,11.9%
10,Cc1cccc(N=c2oc3cc(O)ccc3cc2C(N)=O)c1,44.6%
11,CC1=CN2C(=N)/C(=C/c3ccc(C)o3)C(=O)N=C2S1,-39.8%
12,COCCn1c(C)cc(C2=NNC(=Nc3ccccc3)SC2)c1C,-63.4%
13,O=C(NCC(=O)N1CC(O)CC1C(=O)N1CC(O)CC1C(=O)OCc1ccccc1)OCc1ccccc1 (centres undefined),-13.7%
14,Cc1ccc(NC(=O)CCN2CCN(C)CC2)cc1,24.4%
15,O=S(=O)(/N=C(/NC(=S)Nc1ccccc1)c1ccccc1)c1ccc(Cl)cc1,-32.1%
16,Cc1[nH]c2ccccc2c1C(=O)/C=C/c1ccccc1Cl,-24.5%
17,CCCCS(=O)(=O)C1CCS(=O)(=O)C1 (centres undefined),-31.7%
18,CCCn1c(=N)n(CC(O)c2ccco2)c2ccccc21 (centres undefined),1.5%
19,CC(C)(C)c1cc(NC(=O)Nc2ccc(Br)cc2Cl)no1,-19.7%
20,CC(=O)/C(C#N)=C1\NC(=O)C(Cc2ccc(C)c(Cl)c2)S1 (centres undefined),26.5%
21,O=C(CCC(=O)N(c1cccc(F)c1)C(C(=O)NC1CCCC1)c1ccncc1)Nc1cccnc1 (centres undefined),-42.2%
22,COc1ccc(CCNC(=O)CSc2ccc(-c3ccco3)nn2)cc1OC,-15.4%
23,Cc1ccc(N2C(=O)C3C(c4ccccc4)N4CCCN4C3(C)C2=O)cc1 (centres undefined),-27.5%
24,COc1ccc(-c2c(C#N)c(N)nc(Sc3ccc(Cl)cc3)c2C#N)cc1,-0.6%
